Experimental data published in the supplement of paper PMC10498489.
In all, about 2,300 compounds went through this assay and about 330 (14%) showed activity. Only a sample is shown. Unmarked numbers belong to inactive results.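 How the source made its calls: active = median modified Z-score above 1.96; inactive = 1.96 or below.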

Test system: HepG2 Srxn1-GFP reporter cells (+30 nM CDDO-Me)
Assay: Srxn1-GFP intensity median modified Z-score relative to plate median; higher = stronger NRF2 / oxidative stress reporter activation, active = hit call of the paper
Conditions: 10 µM; exposure time: 24h
Outline: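 HepG2 Srxn1-GFP BAC reporter cells (20,000 per well, 96-well plates) were co-exposed to an NRF2 activator at 30 nM and compound at 10 μM (≤0.1% DMSO) for 24 h in three replicate plates. After formaldehyde fixation and Hoechst staining, confocal images were analysed per cell for cytoplasmic GFP, excluding images with under 100 cells. The value is the median over replicates of the per-plate modified Z-score of GFP intensity. Scaling used 1.4826 × median absolute deviation.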

Compared with `[O-][n+]1cccc(CO)c1` [euspeclibcmpd1263], `NC(=O)C1CCCN(Cc2cccc(CNc3ncc(F)cn3)c2)C1` (stereo unspecified) is higher in “Srxn1-GFP intensity median modified Z-score” value: -0.263 for the first, 1.1 for the second.

Going from `O=C(C=Cc1ccc(O)c(O)c1)OC(Cc1ccc(O)c(O)c1)C(=O)O` (stereo unspecified) [euspeclibcmpd2083] to `O=C(O)C=Cc1ccc(O)c(O)c1` [euspeclibcmpd1336], the “Srxn1-GFP intensity median modified Z-score” value rises from -0.529 to -0.408.

First: Cc1ccc(C)c(N2C(=O)c3ccc(C(=O)OCC(=O)N4CCc5ccccc54)cc3C2=O)c1
Second: CC(CN(C)C)CN1c2ccccc2CCc2ccccc21 (stereo unspecified) [euspeclibcmpd531]
The “Srxn1-GFP intensity median modified Z-score” value of the first is higher: 1.06 for the first, 0.095 for the second.

Going from `O=C(Nc1cccc(Oc2cnccn2)c1)c1cc2cc(F)ccc2[nH]1` to `CC(=O)N1CCN(c2ccc(OCC3CO[C@](Cn4ccnc4)(c4ccc(Cl)cc4Cl)O3)cc2)CC1` (stereo partly specified) [euspeclibcmpd169], the “Srxn1-GFP intensity median modified Z-score” value falls from 1.62 to 0.674.

Going from `CCN(CC)CCNC(=O)c1cc(S(C)(=O)=O)ccc1OC` [euspeclibcmpd525] to `CCN(CC)CCNC(=O)c1cc(Br)c(N)cc1OC` [euspeclibcmpd1122], the “Srxn1-GFP intensity median modified Z-score” value rises from -0.717 to 0.

Going from `CN=C(C[N+](=O)[O-])NCCSCc1ccc(CN(C)C)o1` [euspeclibcmpd2160] to `N=C(N)N=c1[nH]c(CSCCC(=N)NS(N)(=O)=O)cs1` [euspeclibcmpd364], the “Srxn1-GFP intensity median modified Z-score” value rises from -0.118 to 0.317.

First: CC1(C)SC2C(NC(=O)C(N)c3ccc(O)cc3)C(=O)N2[C@H]1C(=O)O (stereo partly specified) [euspeclibcmpd23]
Second: CN(C)c1ccc(O)c2c1C[C@H]1C[C@H]3C(N(C)C)C(=O)C(C(N)=O)C(=O)[C@@]3(O)C(=O)C1C2=O (stereo partly specified) [euspeclibcmpd201]
The “Srxn1-GFP intensity median modified Z-score” value of the first is lower: -0.305 for the first, -0.262 for the second.

First: CC(C)N1CCN(c2ccc(OC[C@H]3CO[C@](Cn4cncn4)(c4ccc(Cl)cc4Cl)O3)cc2)CC1 [euspeclibcmpd617]
Second: COc1ccc(-c2cc(=O)c3c(O)c(OC)c(OC)c(OC)c3o2)cc1 [euspeclibcmpd2317]
The “Srxn1-GFP intensity median modified Z-score” value of the first is higher: 1.6 for the first, 0.184 for the second.

Going from `O=C(O[C@@H]1Cc2c(O)cc(O)cc2OC1c1cc(=O)c(O)c2c(O)c(O)cc(C3Oc4cc(O)cc(O)c4C[C@H]3O)c2c1)c1cc(O)c(O)c(O)c1` (stereo partly specified) [euspeclibcmpd1583] to `CC(=O)O[C@@]12CO[C@@H]1C[C@H](O)[C@@]1(C)C(=O)C(=O)C3C(C)[C@@H](OC(=O)[C@@H](O)[C@@H](NC(=O)OC(C)(C)C)c4ccccc4)C[C@@](O)([C@@H](OC(=O)c4ccccc4)C12)C3(C)C` (stereo partly specified) [euspeclibcmpd1130], the “Srxn1-GFP intensity median modified Z-score” value rises from -0.77 to 1.49.

Going from `COc1ccc(-c2cc(=O)c3c(OC)c(OC)c(OC)c(OC)c3o2)cc1OC` [euspeclibcmpd1435] to `CCc1cc(Cl)c(OC)c(C(=O)NCC2CCCN2CC)c1O` (stereo unspecified) [euspeclibcmpd333], the “Srxn1-GFP intensity median modified Z-score” value falls from 1.9 to 0.457.

Going from `OC[C@@H](O)[C@@H](O)[C@@H](O)[C@H](O)[C@@H](O)CO` [euspeclibcmpd1702] to `C=CCCCCCCCCCCCC(O)CC(O)CO` (stereo unspecified) [euspeclibcmpd1371], the “Srxn1-GFP intensity median modified Z-score” value rises from -0.744 to 1.62.

Going from `CC(=O)OCC(COC(C)=O)OC(C)=O` [euspeclibcmpd301] to `CC(=O)OCC(OC(C)=O)C(OC(C)=O)C(OC(C)=O)C(OC(C)=O)C(COC(C)=O)OC(C)=O` (stereo unspecified) [euspeclibcmpd1364], the “Srxn1-GFP intensity median modified Z-score” value falls from 0.397 to -0.434.

First: C=CCCCCCCCCC(=O)O [euspeclibcmpd2049]
Second: O=C(O)CCNC(=O)c1ccc(N=Nc2ccc(O)c(C(=O)O)c2)cc1 [euspeclibcmpd2245]
The “Srxn1-GFP intensity median modified Z-score” value of the first is higher: 0.331 for the first, -0.361 for the second.

First: COC(=O)CCC(C)C1CCC2C3CC[C@@H]4C[C@H](O)CC[C@]4(C)C3C[C@H](O)[C@]12C (stereo partly specified) [euspeclibcmpd1611]
Second: CCOC(=O)CCC(=O)O[C@H]1[C@H](O[C@@H]2[C@@H](C)[C@H](O[C@H]3C[C@@](C)(OC)[C@@H](O)[C@H](C)O3)C(C)C(=O)O[C@H](CC)[C@@](C)(O)[C@H](O)C(C)C(=O)C(C)C[C@@]2(C)O)O[C@H](C)C[C@@H]1N(C)C (stereo partly specified) [euspeclibcmpd114]
The “Srxn1-GFP intensity median modified Z-score” value of the first is lower: -0.0244 for the first, 0.427 for the second.

`CCS(=O)(=O)CCn1c([N+](=O)[O-])cnc1C` [euspeclibcmpd439] was tested, and the “Srxn1-GFP intensity median modified Z-score” value was 0.00367.

With `O=C(C=Cc1ccc(O)c(O)c1)OCCc1ccccc1` [euspeclibcmpd1775] the “Srxn1-GFP intensity median modified Z-score” value was 3.45 (active).
With `CCN(CC)CCNC(=O)c1cc(Cl)c(N)cc1OC` [euspeclibcmpd197] the “Srxn1-GFP intensity median modified Z-score” value was 86.5 (active).
For `CCC(C)n1ncn(-c2ccc(N3CCN(c4ccc(OC[C@H]5CO[C@](Cn6cncn6)(c6ccc(Cl)cc6Cl)O5)cc4)CC3)cc2)c1=O` (stereo partly specified) [euspeclibcmpd951], the “Srxn1-GFP intensity median modified Z-score” value was 2.71 (active).
`COc1ccc(-c2cc(=O)c3c(OC)c(OC)c(OC)c(OC)c3o2)cc1` [euspeclibcmpd1464] was tested, and the “Srxn1-GFP intensity median modified Z-score” value was 6.78 (active).
For `C#CCCCCCCCCCCCC(O)CC(O)COC(C)=O` (stereo unspecified) [euspeclibcmpd1372], the “Srxn1-GFP intensity median modified Z-score” value was 3.35 (active).
For `C#CCCCCCCCCCCCC(O)CC(O)CO` (stereo unspecified) [euspeclibcmpd1458], the “Srxn1-GFP intensity median modified Z-score” value was 4.24 (active).
In the case of `C=CCCCCCCCCCCCC(O)CC(O)CO` (stereo unspecified) [euspeclibcmpd2211], the “Srxn1-GFP intensity median modified Z-score” value is reported as 2.24 (active).
